The results in this text go back to article PMC12529666, “Dysregulation of AGO2-miRNA dynamics underlies the AGO2-associated Lessel–Kreienkamp syndrome”.

Test in all cases: RNA Bind-n-Seq (nitrocellulose filter binding and sequencing); miR-122 guide loaded in AGO2; 60 min incubation; 30 mM Tris pH 8.0, 100 mM potassium acetate, 2 mM magnesium acetate, 0.5 mM TCEP, 0.005% NP-40, 0.01 mg/ml yeast tRNA; 3 nM AGO2-miR-122, 100 nM RNA library; 60; high values mean tight binding
What all share (conditions): protein: recombinant; tags: His6 (N-terminal, pFastBac HTA)

One experiment addresses AGO2 L192P (Homo sapiens, UniProt Q9UKV8 1-859, L192P;S387D;S824A;S828D;S831D;S834A). An outline of the steps:
(§1)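 His-tagged AGO2 was expressed in Sf9 insect cells by baculovirus, loaded with a synthetic guide RNA, and purified by Ni-NTA and a biotinylated capture oligo. Bound RNA was extracted, reverse-transcribed, barcode-amplified and Illumina-sequenced. Fold enrichment is each sequence's read fraction divided by its input-library read fraction.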

Another experiment deals with AGO2 A367P (Homo sapiens, UniProt Q9UKV8 1-859, A367P;S387D;S824A;S828D;S831D;S834A). An outline of the steps:
as §1

In a further experiment the target is AGO2 T357M (Homo sapiens, UniProt Q9UKV8 1-859, T357M;S387D;S824A;S828D;S831D;S834A). In outline: as §1
Chain of AGO2 T357M (Q9UKV8 whole entry T357M/S387D/S824A/S828D/S831D/S834A): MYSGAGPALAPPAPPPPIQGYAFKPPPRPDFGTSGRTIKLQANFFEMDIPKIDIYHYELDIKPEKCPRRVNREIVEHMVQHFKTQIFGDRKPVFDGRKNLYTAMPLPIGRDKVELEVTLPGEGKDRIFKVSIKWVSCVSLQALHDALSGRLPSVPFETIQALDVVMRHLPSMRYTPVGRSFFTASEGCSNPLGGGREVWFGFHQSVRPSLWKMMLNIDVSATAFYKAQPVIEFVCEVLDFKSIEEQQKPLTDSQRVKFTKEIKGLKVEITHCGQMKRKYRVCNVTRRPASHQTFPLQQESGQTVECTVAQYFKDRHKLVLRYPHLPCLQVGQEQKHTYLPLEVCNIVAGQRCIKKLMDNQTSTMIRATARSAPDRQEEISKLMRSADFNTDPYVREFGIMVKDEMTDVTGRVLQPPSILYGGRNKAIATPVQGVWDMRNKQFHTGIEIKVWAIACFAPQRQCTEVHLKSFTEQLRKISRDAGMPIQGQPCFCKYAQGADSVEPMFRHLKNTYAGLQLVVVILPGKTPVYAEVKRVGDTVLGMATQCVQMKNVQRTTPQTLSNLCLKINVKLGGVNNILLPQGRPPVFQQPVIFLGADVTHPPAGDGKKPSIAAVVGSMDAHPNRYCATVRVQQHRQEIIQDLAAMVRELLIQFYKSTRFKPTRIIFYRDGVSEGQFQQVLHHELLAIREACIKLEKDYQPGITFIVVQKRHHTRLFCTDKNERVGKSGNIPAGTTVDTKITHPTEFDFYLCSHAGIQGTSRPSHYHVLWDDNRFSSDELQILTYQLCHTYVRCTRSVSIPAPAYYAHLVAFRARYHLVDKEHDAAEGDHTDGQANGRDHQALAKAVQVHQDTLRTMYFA
The target of another experiment is AGO2 F182del (Homo sapiens, UniProt Q9UKV8 1-859, S387D;S824A;S828D;S831D;S834A;del182-182). In outline:
as §1

Chain of AGO2 L192P (Q9UKV8 whole entry L192P/S387D/S824A/S828D/S831D/S834A): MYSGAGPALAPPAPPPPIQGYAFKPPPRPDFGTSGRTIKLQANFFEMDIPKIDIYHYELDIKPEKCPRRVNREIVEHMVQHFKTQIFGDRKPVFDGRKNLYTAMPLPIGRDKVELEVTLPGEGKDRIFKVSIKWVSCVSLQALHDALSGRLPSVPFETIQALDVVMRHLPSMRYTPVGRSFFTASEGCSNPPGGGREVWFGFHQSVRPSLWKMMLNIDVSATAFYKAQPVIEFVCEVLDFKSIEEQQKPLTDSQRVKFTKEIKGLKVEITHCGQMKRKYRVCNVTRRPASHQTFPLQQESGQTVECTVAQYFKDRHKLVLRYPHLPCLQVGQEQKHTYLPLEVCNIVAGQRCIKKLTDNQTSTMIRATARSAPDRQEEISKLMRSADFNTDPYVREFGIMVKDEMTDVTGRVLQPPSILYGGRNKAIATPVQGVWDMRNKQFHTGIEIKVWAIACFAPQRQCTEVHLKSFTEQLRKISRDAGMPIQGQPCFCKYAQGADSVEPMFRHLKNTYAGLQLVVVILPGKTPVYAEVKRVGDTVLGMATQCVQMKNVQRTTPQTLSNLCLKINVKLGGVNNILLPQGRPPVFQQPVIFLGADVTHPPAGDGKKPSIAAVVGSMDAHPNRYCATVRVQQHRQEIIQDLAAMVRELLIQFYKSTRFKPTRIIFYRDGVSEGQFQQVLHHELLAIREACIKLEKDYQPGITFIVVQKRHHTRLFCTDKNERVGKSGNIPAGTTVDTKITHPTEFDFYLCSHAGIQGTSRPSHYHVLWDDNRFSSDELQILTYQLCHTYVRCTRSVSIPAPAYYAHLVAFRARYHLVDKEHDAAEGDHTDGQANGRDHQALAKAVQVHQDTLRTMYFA
Chain of AGO2 A367P (Q9UKV8 whole entry A367P/S387D/S824A/S828D/S831D/S834A): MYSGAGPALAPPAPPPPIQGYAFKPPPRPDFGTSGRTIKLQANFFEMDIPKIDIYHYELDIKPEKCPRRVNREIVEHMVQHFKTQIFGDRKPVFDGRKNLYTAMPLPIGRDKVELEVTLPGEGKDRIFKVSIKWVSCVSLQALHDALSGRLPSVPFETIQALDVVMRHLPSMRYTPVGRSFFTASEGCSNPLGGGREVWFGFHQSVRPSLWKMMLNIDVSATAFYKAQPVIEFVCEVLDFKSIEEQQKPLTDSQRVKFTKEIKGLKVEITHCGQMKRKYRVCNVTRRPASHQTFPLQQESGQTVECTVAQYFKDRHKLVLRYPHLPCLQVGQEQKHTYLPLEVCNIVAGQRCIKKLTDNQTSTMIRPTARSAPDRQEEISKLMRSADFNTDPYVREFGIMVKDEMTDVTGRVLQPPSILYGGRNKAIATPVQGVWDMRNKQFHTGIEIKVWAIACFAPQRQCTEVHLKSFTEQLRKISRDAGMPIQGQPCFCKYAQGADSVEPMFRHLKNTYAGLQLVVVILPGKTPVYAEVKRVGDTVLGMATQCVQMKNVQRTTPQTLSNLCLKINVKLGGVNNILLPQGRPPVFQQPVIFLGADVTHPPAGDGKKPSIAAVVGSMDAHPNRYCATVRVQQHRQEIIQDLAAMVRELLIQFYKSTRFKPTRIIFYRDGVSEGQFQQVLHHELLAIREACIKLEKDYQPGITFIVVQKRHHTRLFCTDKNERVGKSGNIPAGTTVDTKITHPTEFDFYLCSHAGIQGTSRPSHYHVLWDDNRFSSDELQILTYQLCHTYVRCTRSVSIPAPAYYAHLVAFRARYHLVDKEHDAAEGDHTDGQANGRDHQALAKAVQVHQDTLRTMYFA
Chain of AGO2 F182del (Q9UKV8 other isoform, or with tags, fused parts or gaps S387D;S824A;S828D;S831D;S834A;del182-182): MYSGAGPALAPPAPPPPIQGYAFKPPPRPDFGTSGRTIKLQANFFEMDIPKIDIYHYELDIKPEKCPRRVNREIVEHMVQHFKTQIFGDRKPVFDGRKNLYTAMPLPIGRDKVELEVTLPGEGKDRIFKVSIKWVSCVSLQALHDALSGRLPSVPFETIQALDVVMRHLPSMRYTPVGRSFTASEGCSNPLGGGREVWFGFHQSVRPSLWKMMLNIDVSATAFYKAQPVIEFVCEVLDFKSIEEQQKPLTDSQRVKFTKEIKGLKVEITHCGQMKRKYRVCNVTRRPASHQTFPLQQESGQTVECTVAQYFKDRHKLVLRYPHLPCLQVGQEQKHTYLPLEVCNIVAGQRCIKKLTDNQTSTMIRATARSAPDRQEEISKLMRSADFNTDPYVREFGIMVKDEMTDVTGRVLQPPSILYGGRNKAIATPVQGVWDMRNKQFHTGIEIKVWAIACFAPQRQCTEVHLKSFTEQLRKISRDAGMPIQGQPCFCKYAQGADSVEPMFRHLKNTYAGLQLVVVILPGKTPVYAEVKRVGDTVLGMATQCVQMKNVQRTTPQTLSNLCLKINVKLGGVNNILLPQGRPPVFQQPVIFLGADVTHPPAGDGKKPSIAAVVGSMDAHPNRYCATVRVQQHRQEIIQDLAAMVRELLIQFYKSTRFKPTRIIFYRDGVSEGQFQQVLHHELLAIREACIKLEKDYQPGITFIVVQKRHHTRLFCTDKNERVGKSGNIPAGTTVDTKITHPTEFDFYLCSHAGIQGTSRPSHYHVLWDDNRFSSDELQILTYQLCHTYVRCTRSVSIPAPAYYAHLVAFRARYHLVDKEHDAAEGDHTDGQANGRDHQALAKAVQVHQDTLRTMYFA

B1: ACACTTCG (ssRNA)
RNA 1: GAGUUCUACAGUCCGACGAUCCCAACACACUUCGCACCUGGAAUUCUCGGGUGCCAA
RNA 2: UGGAGUGUGACAAUGGUGUUUG
DNA 1: GATCGTCGGACTGTAGAACTC
DNA 2: TTGGCACCCGAGAATTCCA
modifications: constant regions annealed to DNA blockers; guide miR-122 5' phosphate
As to B1, the binding signal with AGO2 L192P is 0.433 fold enrichment over input; in the experiment with AGO2 A367P it was 0.201 fold enrichment over input; with AGO2 T357M it was 0.541 fold enrichment over input; with AGO2 F182del, 0.152 fold enrichment over input.

B2: ACGCTTTA (ssRNA)
RNA 1: GAGUUCUACAGUCCGACGAUCCCAACACGCUUUACACCUGGAAUUCUCGGGUGCCAA
RNA 2: UGGAGUGUGACAAUGGUGUUUG
DNA 1: GATCGTCGGACTGTAGAACTC
DNA 2: TTGGCACCCGAGAATTCCA
modifications: constant regions annealed to DNA blockers; guide miR-122 5' phosphate
For B2, the binding signal in the experiment with AGO2 L192P is 0.468 fold enrichment over input; with AGO2 A367P it was 0.195 fold enrichment over input; with AGO2 T357M, 0.588 fold enrichment over input; in the experiment with AGO2 F182del it was 0.135 fold enrichment over input.

B3: GCATTCCG (ssRNA)
RNA 1: GAGUUCUACAGUCCGACGAUCCCAACGCAUUCCGCACCUGGAAUUCUCGGGUGCCAA
RNA 2: UGGAGUGUGACAAUGGUGUUUG
DNA 1: GATCGTCGGACTGTAGAACTC
DNA 2: TTGGCACCCGAGAATTCCA
modifications: constant regions annealed to DNA blockers; guide miR-122 5' phosphate
As to B3, the binding signal is 0.436 fold enrichment over input with AGO2 L192P, 0.171 fold enrichment over input in the experiment with AGO2 A367P and 0.548 fold enrichment over input with AGO2 T357M.

B4: GTGTTCCG (ssRNA)
RNA 1: GAGUUCUACAGUCCGACGAUCCCAACGUGUUCCGCACCUGGAAUUCUCGGGUGCCAA
RNA 2: UGGAGUGUGACAAUGGUGUUUG
DNA 1: GATCGTCGGACTGTAGAACTC
DNA 2: TTGGCACCCGAGAATTCCA
modifications: constant regions annealed to DNA blockers; guide miR-122 5' phosphate
Turning to B4, the binding signal with AGO2 L192P was 0.408 fold enrichment over input; with AGO2 A367P, 0.144 fold enrichment over input; in the experiment with AGO2 T357M it was 0.544 fold enrichment over input.

B5: GCGTCTTG (ssRNA)
RNA 1: GAGUUCUACAGUCCGACGAUCCCAACGCGUCUUGCACCUGGAAUUCUCGGGUGCCAA
RNA 2: UGGAGUGUGACAAUGGUGUUUG
DNA 1: GATCGTCGGACTGTAGAACTC
DNA 2: TTGGCACCCGAGAATTCCA
modifications: constant regions annealed to DNA blockers; guide miR-122 5' phosphate
As for B5, the binding signal with AGO2 L192P was 0.395 fold enrichment over input; with AGO2 A367P, 0.141 fold enrichment over input; in the experiment with AGO2 T357M, 0.547 fold enrichment over input.

B6: GCGCTTCG (ssRNA)
RNA 1: GAGUUCUACAGUCCGACGAUCCCAACGCGCUUCGCACCUGGAAUUCUCGGGUGCCAA
RNA 2: UGGAGUGUGACAAUGGUGUUUG
DNA 1: GATCGTCGGACTGTAGAACTC
DNA 2: TTGGCACCCGAGAATTCCA
modifications: constant regions annealed to DNA blockers; guide miR-122 5' phosphate
As for B6, the binding signal in the experiment with AGO2 L192P was 0.354 fold enrichment over input; with AGO2 A367P, 0.148 fold enrichment over input; with AGO2 T357M it was 0.531 fold enrichment over input.

B7: GTGCCCTG (ssRNA)
RNA 1: GAGUUCUACAGUCCGACGAUCCCAACGUGCCCUGCACCUGGAAUUCUCGGGUGCCAA
RNA 2: UGGAGUGUGACAAUGGUGUUUG
DNA 1: GATCGTCGGACTGTAGAACTC
DNA 2: TTGGCACCCGAGAATTCCA
modifications: constant regions annealed to DNA blockers; guide miR-122 5' phosphate
As for B7, the binding signal with AGO2 L192P is 0.425 fold enrichment over input; in the experiment with AGO2 A367P, 0.161 fold enrichment over input; with AGO2 T357M it was 0.581 fold enrichment over input.

B8: GCACTTCG (ssRNA)
RNA 1: GAGUUCUACAGUCCGACGAUCCCAACGCACUUCGCACCUGGAAUUCUCGGGUGCCAA
RNA 2: UGGAGUGUGACAAUGGUGUUUG
DNA 1: GATCGTCGGACTGTAGAACTC
DNA 2: TTGGCACCCGAGAATTCCA
modifications: constant regions annealed to DNA blockers; guide miR-122 5' phosphate
Turning to B8, the results for the binding signal with AGO2 L192P, with AGO2 A367P and in the experiment with AGO2 T357M were 0.348 fold enrichment over input, 0.147 fold enrichment over input and 0.471 fold enrichment over input, respectively.

B9: ATGTTCTA (ssRNA)
RNA 1: GAGUUCUACAGUCCGACGAUCCCAACAUGUUCUACACCUGGAAUUCUCGGGUGCCAA
RNA 2: UGGAGUGUGACAAUGGUGUUUG
DNA 1: GATCGTCGGACTGTAGAACTC
DNA 2: TTGGCACCCGAGAATTCCA
modifications: constant regions annealed to DNA blockers; guide miR-122 5' phosphate
In the case of B9, the binding signal is 0.469 fold enrichment over input with AGO2 L192P, 0.206 fold enrichment over input with AGO2 A367P, 0.606 fold enrichment over input with AGO2 T357M and 0.182 fold enrichment over input with AGO2 F182del.

B10: ATATCCCG (ssRNA)
RNA 1: GAGUUCUACAGUCCGACGAUCCCAACAUAUCCCGCACCUGGAAUUCUCGGGUGCCAA
RNA 2: UGGAGUGUGACAAUGGUGUUUG
DNA 1: GATCGTCGGACTGTAGAACTC
DNA 2: TTGGCACCCGAGAATTCCA
modifications: constant regions annealed to DNA blockers; guide miR-122 5' phosphate
Take B10: the binding signal with AGO2 L192P was 0.335 fold enrichment over input; with AGO2 T357M, 0.422 fold enrichment over input.

B11: GTATCCTG (ssRNA)
RNA 1: GAGUUCUACAGUCCGACGAUCCCAACGUAUCCUGCACCUGGAAUUCUCGGGUGCCAA
RNA 2: UGGAGUGUGACAAUGGUGUUUG
DNA 1: GATCGTCGGACTGTAGAACTC
DNA 2: TTGGCACCCGAGAATTCCA
modifications: constant regions annealed to DNA blockers; guide miR-122 5' phosphate
Regarding B11, the values for the binding signal in the experiment with AGO2 L192P, with AGO2 A367P and with AGO2 T357M were 0.337 fold enrichment over input, 0.123 fold enrichment over input and 0.449 fold enrichment over input, respectively.
